Assay outcomes: PubChem, several laboratories
Compounds with a hit are over-represented: about 3.4% of the library has one in this group of screens.
TROY signal inh: inhibitors of TROY-driven NF-kB signaling, primary screen, Q293 LMP1-TROYcd cells, NF-kB luciferase, uHTS; Q293 LMP1-TROYcd NF-kB luciferase reporter, 4 h; actives 0.98% (n = 360,000); inhibition, % at 10 µM;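 active means compounds whose plate-normalised and pattern-corrected inhibition of the luciferase reporter signal at the single screening dose is 50% or more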
MITF TRPM1 inh: inhibitors of MITF-dependent TRPM1 promoter reporter, primary screen, cell-based, SK-MEL-5, single point, luciferase; SK-MEL-5 TRPM1 promoter luciferase, 24 h; inhibition, % at 12.5 µM; actives 0.83% (n = 330,000); AID 488899, 2010;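 active means mean inhibition across replicates of 60% or more, whatever share of single replicates reaches that level; inconclusive means some that reach 60%, reason not given; inactive means mean inhibition across replicates below 60%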
EBV LMP1 NFkB: EBV LMP1-driven NF-kappaB luciferase reporter inhibitors, primary screen, cell-based, luminescence, single point; LMP1-induced NF-kappaB luciferase reporter cells; inhibition, % at 12.5 µM; actives 0.69% (n = 350,000); AID 504558, 2011; in the data active means inhibition above about 41%; inconclusive means no clear call, values can overlap the other calls;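 further: 0% = neutral control wells and 100% = reference inhibitor control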
HIF-2a inh: HIF-2a reporter inhibitors, primary screen, luminescence, 786-0 RCC cells | actives 0.72% (n = 360,000) | 786-0 RCC cells HIF-2a reporter, luciferase luminescence, overnight | inhibition, % at 18.8 µM | AID 624352, 2012;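 active means inhibition of the luminescence signal of 40% or more relative to plate controls, in a single-dose primary screen at 18.75 µM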
Shn3 inh set2: reduction of Shn3 3'UTR firefly luciferase signal, primary screen, Schnurri-3 inhibitor project, cell-based, Clone20 osteoblasts, set 2; Clone20 osteoblast Shn3 3'UTR firefly luciferase, 24 h; inhibition, % at 12.5 µM; actives 0.52% (n = 360,000); AID 588674, 2011;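 active means mean inhibition of at least 75% with every replicate also reaching 75%; inconclusive means mean inhibition at least 75% but some replicate below; inactive means mean inhibition below 75%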;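 further: 0% = median of neutral control wells and 100% = pilot-screen positive control compound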
TWEAK-Fn14 inh: inhibitors of TWEAK-Fn14 signaling, primary screen, luciferase reporter cells, uHTS; actives 2% (n = 360,000); TWEAK-stimulated Fn14 reporter cells, luciferase luminescence, 8 h; inhibition, % at 10 µM; AID 1159606, 2016; in the data active means inhibition above about 50%
Starred values were filed as active, the others as inactive; u = inconclusive; x = no result given; ! = not confirmed by another sample.

SMILES | TROY signal inh | MITF TRPM1 inh | EBV LMP1 NFkB | HIF-2a inh | Shn3 inh set2 | TWEAK-Fn14 inh
O=S(=O)(Nc1ccc(Br)cc1)c1cccc2nonc12 | -24.1 | -1.8 | -3.5 | 18.9 | 9.0 | 23.6
N=c1oc2ccc(Br)cc2cc1C(=O)NC1CCCCCC1 | -22.6 | 4.2 | -7.9 | -40.7 | -13.2 | 12.2
COC(=O)c1ccc2nc(C3CCCCC3)c(Cc3ccc(C)cc3)n2c1 | -25.9 | x | x | -54.2 | -16.7 | -5.7
O=C1c2ccccc2C(Nc2cccnc2)N1Cc1ccccc1 (stereo unspecified) | -16.4 | 2.7 | 81.9* | 4.3 | 7.6 | 1.6
COc1ccc(-c2ccnc3cc(C(=O)O)nn23)cc1 | 11.4 | 1.6 | 56.8* | 13.8 | 4.6 | 11.5
O=C(c1ccc(S(=O)(=O)N2CCC(c3nc4ccccc4s3)CC2)cc1)N1CCOCC1 | 12.5 | 13.7 | 5.4 | 8.7 | 43.7 | 6.0
CCCCNc1nc(NCc2ccccc2)nc2ccccc12 | 54.6* | x | x | 6.8 | x | 34.1
Cc1ccc(C2=NNC(c3cccc(F)c3)S2)cc1 (stereo unspecified) | 53.9* | 20.6 | 25.6 | -33.4 | -9.1 | 64.7*
CCCc1nnc(NC(=O)CNc2ccc(F)cc2)s1 | x | 4.9 | 8.4 | -13.4 | 19.7 | 80.9*
O=C(Nc1ccc(Cl)cc1)c1ccc2c(=O)n3c(nc2c1)CCCCC3 | -2.9 | x | -23.3 | -222.4 | -37.0 | 7.9
COc1ccccc1-c1noc(-c2ccccc2)n1 | -43.9 | -29.8 | 47.2* | -227.8 | -45.1 | -10.5
CC(=O)c1ccc(NC(=O)c2ccc3c(=O)n4c(nc3c2)CCCCC4)cc1 | 4.1 | 1.3 | -5.9 | -13.4 | 19.4 | 13.6
CCN(c1ccccc1)S(=O)(=O)c1ccc(Cl)c(NC(=O)CN(C)Cc2cccc(F)c2)c1 | 11.3 | 12.5 | 9.5 | 16.7 | 90.9* | 22.8
CC(C)CN(C(=O)COC(=O)C12CC3CC(CC(C3)C1)C2)c1c(N)n(Cc2ccccc2)c(=O)[nH]c1=O | 20.9 | 87.5* | -7.9 | 5.0 | 3.8 | 54.7*
COCCN(CC(=O)Nc1cccc(C)c1C)C(=O)Cc1ccsc1 | 0.1 | 16.6 | 3.0 | 7.9 | -3.4 | 15.2
CCNc1oc(COc2cccc(C)c2)nc1C#N | -49.5 | -10.2 | -20.8 | -118.3 | -42.5 | -45.4
Cc1c(CCOC(=O)c2ccccc2)sc[n+]1CC(=O)c1ccc(Br)cc1 | 10.3 | 7.3 | -5.7 | -10.9 | 3.1 | 46.8
CSCCC(NC(=O)c1ccc(Cl)cc1)C(=O)OCC(=O)Nc1cc(Cl)ccc1C#N (stereo unspecified) | 22.7 | 21.7 | -6.7 | 17.2 | 7.3 | -4.0
COc1ccc(C(CCNC(C)c2ccccc2)c2ccc(F)cc2)cc1 (stereo unspecified) | -15.1 | 70.5* | -8.4 | -17.0 | 74.9 | -7.7
O=S(=O)(Nc1ccc(C(O)(C(F)(F)F)C(F)(F)F)cc1)c1ccc(Cl)c2nonc12 | 10.1 | x | x | 14.6 | -10.2 | 76.0*
CC1(C(=O)NS(=O)(=O)c2cccc(Cl)c2)CCN1C(=O)c1ccccc1 (stereo unspecified) | -14.9 | x | x | -2.8 | -3.4 | 10.2
CCn1c2ccccc2c2cc(/C=N/n3cnnc3)ccc21 | 45.5 | -5.5 | 83.0* | 23.1 | 27.5 | -44.6
COC(=O)c1cccc2c1-c1ccccc1/C2=N/O | 56.1* | -9.2 | 43.8* | 32.2 | 12.1 | 82.9*
O=C(O)c1ccc(Sc2nnnn2-c2ccccc2)c([N+](=O)[O-])c1 | -4.2 | 1.8 | -3.2 | 8.6 | 3.1 | 9.5
CCOc1ccc(OCCCC(=O)ON=C(N)c2ccccc2C)cc1 | 7.6 | -0.4 | 1.8 | -19.4 | 3.9 | 5.2
SMILES | TROY signal inh | MITF TRPM1 inh | EBV LMP1 NFkB | HIF-2a inh | Shn3 inh set2 | TWEAK-Fn14 inh
Oc1ccc(C=NNc2nc3ccccc3s2)c(O)c1 | 2.6 | 12.1 | -11.2 | -258.6 | 58.1 | 59.8*
CCNC(=O)C1(C)CCCN(C(=O)Cc2ccc(OC)c(OC)c2)C1 (stereo unspecified) | 2.5 | x | x | 13.7 | 29.9 | 17.1
CC1CCC2C(=O)N(c3ccc(Cc4ccncc4)cc3)C(=O)C2C1 (stereo unspecified) | 24.5 | 27.3 | 13.8 | 8.1 | 86.7* | 18.8
NC(=S)N/N=C/c1ccc2ccccc2c1 | -51.2 | 4.2 | -19.0 | -147.0 | -10.6 | -32.6
Cc1cccc(-n2ncc3c(N4CCOCC4)ncnc32)c1 | 67.9* | 56.4 | 65.6* | 22.4 | 23.4 | 84.8*
COC(=O)c1ccc(NC(=O)Nc2ccc([N+](=O)[O-])cc2)cc1 | 50.1* | -13.5 | -0.3 | 7.8 | 4.4 | 20.2
CCC(C)NC(=O)c1ccc(CN2CCc3ccccc3C2)cc1 (stereo unspecified) | 10.9 | 7.2 | -0.4 | 19.0 | 6.6 | -6.7
COc1ccc(-c2cc(C(=O)NC3CC3)c3ccccc3n2)cc1 | -14.8 | -16.0 | -1.7 | -50.2 | -23.5 | 17.7
CCN(CC)S(=O)(=O)c1ccc(C)c(NC(=O)CN(C)C)c1 | 53.4* | -5.6 | -0.3 | 12.1 | -61.2 | 15.8
Cc1cc(SCC(=O)Nc2ccccc2)n2ncc(-c3ccccc3)c2n1 | 62.5* | -6.3 | 3.8 | -10.1 | 13.5 | 32.0
O=C(CN(CCO)c1ccccc1)Nc1ccc(Cl)c(S(=O)(=O)N2CCOCC2)c1 | 7.8 | -7.3 | 3.0 | -0.2 | 0.8 | -6.2
CCn1c(SCC(=O)Nc2cc(C)on2)nc2c(c1=O)SC(C)C2 (stereo unspecified) | -7.8 | 12.8 | 3.1 | 9.7 | 17.8 | -6.3
COc1ccc(C(C)C)cc1-c1cncc(NC(C)=O)n1 | 8.8 | x | x | 15.1 | 4.6 | 1.0
Cc1cccc(NC(=O)CNC(=O)COC(=O)C2CC2C)c1C (stereo unspecified) | 1.5 | 8.9 | 0.5 | 9.2 | -8.3 | 1.1
CCCc1cc(C(=O)Nc2sc3c(c2C#N)CCC3)no1 | -27.7 | -26.6 | -5.0 | -168.8 | -17.7 | 99.9*
O=Nc1ccc(O)c2ncccc12 | -14.4 | 40.7 | 16.8 | -2.9 | 85.7* | 55.4*
COc1ccc(S(=O)(=O)N2CCOCC2)cc1NC(=O)COC(=O)C1CCC1 | 3.2 | -4.5 | -2.8 | 9.2 | 0.9 | 10.8
CCCn1c(C)nnc1SCC(=O)NC1CCCCC1 | 5.1 | -7.1 | 3.1 | 19.0 | -2.8 | -6.2
